Source: article PMC7862700, “An all-to-all approach to the identification of sequence-specific readers for epigenetic DNA modifications on cytosine”

Columns and labels:
Assay in all cases: DAPPL (digital affinity profiling via proximity ligation, sequencing); 10 mM Tris-HCl pH 7.5, 50 mM NaCl, 1 mM DTT, 4% glycerol, room temperature, 30 min; GST-TFs on glutathione beads, 16-mer random dsDNA library, 0.1% formaldehyde crosslink after washing; high values mean tight binding
Conditions in all cases: protein: recombinant; tags: N-terminal GST; dsDNA, one strand shown
FLI1 = target: T1, FLI1 (Homo sapiens, UniProt Q01543 1-452)
T1 sequence: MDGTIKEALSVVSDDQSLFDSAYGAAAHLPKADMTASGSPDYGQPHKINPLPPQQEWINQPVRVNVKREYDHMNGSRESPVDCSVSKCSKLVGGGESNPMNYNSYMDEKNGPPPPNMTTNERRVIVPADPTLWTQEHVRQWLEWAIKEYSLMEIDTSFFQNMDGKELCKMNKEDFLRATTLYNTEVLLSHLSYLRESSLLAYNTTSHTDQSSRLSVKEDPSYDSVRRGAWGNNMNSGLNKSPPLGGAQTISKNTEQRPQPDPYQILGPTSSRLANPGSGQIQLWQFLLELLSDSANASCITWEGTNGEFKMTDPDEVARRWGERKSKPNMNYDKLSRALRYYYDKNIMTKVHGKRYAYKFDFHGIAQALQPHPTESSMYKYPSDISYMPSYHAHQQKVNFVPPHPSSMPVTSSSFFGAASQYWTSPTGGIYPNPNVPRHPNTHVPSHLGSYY
Summary of the method: (§1)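 A tag-only sample was pooled with DNA-barcoded human transcription factors that had been expressed in yeast as GST fusions and captured on glutathione beads. The pools were incubated for 30 min at room temperature with 200 nmole of a random double-stranded 16-mer DNA library in Tris/NaCl/DTT/glycerol buffer, then washed, crosslinked with 0.1% formaldehyde, proximity-ligated (BsaI/T4 ligase, 1 h, 37 °C), PCR-amplified and sequenced on an Illumina NextSeq500. Binding signal is each hexamer's read frequency for a factor divided by its frequency for the tag-only sample.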

ELK1 = target: T2, ELK1 (Homo sapiens, UniProt P19419 1-428)
T2 sequence: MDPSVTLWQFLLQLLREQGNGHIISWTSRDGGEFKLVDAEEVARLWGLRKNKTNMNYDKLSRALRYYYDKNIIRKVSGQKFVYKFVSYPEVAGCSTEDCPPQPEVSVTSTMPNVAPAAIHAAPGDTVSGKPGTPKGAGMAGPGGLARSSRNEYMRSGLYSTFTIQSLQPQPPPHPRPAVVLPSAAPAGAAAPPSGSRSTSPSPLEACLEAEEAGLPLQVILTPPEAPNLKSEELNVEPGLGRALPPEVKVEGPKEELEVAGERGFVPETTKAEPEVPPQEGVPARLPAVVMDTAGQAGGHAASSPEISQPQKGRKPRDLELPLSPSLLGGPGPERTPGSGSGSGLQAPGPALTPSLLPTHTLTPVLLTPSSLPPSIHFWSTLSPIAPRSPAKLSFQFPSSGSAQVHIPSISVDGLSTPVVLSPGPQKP
Summary of the method: as §1

GABPA = target: T3, GABPA (Homo sapiens, UniProt Q06546 1-454)
T3 sequence: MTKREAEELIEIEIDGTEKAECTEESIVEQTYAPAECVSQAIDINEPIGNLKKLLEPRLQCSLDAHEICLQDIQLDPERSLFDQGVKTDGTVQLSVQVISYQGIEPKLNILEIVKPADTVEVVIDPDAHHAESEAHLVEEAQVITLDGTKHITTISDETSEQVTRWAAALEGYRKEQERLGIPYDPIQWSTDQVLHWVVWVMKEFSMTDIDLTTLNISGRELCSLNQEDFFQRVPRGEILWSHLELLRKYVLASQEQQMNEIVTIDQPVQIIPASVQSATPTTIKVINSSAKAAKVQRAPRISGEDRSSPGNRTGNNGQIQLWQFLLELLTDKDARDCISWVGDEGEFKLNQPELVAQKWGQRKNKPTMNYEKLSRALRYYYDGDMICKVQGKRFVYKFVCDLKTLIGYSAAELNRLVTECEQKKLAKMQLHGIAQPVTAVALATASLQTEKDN
Summary of the method: as §1

ERG = target: T4, ERG (Homo sapiens, UniProt P11308 1-479)
T4 sequence: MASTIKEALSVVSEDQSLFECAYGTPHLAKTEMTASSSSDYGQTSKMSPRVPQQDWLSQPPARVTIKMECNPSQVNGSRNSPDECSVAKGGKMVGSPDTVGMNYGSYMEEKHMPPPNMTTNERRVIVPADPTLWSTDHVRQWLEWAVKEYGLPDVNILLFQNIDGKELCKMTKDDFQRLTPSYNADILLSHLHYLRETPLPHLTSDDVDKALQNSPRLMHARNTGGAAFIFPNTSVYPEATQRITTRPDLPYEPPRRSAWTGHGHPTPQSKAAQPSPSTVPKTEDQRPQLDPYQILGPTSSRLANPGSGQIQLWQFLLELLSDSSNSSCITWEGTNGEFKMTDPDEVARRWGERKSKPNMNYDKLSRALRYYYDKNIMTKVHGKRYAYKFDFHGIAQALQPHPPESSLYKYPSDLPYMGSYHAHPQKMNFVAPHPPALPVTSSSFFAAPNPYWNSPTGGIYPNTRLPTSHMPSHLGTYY
Summary of the method: as §1

ELF1 = ELF1 (Homo sapiens, UniProt P32519 1-619)
Summary of the method: as §1

EHF = target: T5, EHF (Homo sapiens, UniProt Q9NZC4 1-300)
T5 sequence: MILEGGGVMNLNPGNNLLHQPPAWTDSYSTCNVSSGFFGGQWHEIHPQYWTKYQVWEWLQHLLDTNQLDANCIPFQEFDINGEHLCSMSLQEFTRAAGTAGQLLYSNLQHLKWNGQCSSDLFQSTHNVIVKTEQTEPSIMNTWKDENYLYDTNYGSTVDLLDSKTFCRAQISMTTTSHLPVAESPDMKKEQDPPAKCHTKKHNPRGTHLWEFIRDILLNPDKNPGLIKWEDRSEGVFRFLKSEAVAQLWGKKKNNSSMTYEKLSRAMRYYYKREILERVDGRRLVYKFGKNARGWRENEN
Summary of the method: as §1

SPI1 = SPI1 (Homo sapiens, UniProt P17947 1-270)
Summary of the method: as §1

SPIB = SPIB (Homo sapiens, UniProt Q01892 1-262)
Summary of the method: as §1

ELK3 = target: T6, ELK3 (Homo sapiens, UniProt P41970 1-407)
T6 sequence: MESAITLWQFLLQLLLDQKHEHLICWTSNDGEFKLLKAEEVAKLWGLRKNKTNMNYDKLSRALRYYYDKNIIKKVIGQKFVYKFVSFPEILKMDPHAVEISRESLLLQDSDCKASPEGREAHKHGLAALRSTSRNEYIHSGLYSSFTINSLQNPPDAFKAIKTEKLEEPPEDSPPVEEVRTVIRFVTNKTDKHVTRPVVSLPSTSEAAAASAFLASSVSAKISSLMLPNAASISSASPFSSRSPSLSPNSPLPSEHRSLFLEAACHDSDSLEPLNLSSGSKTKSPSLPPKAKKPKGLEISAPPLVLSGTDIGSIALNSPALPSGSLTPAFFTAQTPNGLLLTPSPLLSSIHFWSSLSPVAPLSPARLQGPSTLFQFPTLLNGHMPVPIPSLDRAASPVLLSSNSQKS
Summary of the method: as §1

Sequence of ELF1 (P32519 whole entry): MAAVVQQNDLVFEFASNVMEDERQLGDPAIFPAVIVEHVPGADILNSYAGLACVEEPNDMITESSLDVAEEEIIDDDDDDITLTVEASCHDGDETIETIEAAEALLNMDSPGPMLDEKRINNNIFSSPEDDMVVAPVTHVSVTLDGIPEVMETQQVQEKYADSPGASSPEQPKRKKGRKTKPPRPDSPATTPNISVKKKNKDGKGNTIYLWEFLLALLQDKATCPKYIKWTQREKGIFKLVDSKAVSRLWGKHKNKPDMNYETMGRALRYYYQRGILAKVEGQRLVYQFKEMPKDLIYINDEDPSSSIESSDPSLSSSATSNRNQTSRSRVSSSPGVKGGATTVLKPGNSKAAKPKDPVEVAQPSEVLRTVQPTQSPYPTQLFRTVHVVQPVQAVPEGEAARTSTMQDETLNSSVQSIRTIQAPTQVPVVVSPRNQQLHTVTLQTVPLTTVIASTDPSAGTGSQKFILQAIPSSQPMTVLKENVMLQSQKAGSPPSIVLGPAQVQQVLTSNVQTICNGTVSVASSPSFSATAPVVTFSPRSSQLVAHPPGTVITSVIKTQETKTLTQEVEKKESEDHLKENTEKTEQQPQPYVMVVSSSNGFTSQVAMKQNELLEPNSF
Sequence of SPIB (Q01892 whole entry): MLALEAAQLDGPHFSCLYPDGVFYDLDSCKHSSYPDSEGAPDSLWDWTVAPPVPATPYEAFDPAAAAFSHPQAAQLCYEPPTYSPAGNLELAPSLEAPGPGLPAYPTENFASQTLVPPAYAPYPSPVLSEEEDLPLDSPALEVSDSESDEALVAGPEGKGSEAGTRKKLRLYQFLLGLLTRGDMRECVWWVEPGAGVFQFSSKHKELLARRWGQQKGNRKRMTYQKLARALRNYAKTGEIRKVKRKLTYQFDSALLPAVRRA

AACCTT
binding signal (FLI1): 1.3 fold enrichment (6-mer frequency, TF over GST control) | binding signal (ELK1): 1.25 fold enrichment (6-mer frequency, TF over GST control) | binding signal (GABPA): 1.25 fold enrichment (6-mer frequency, TF over GST control) | binding signal (ERG): 1.26 fold enrichment (6-mer frequency, TF over GST control) | binding signal (ELF1): 1.33 fold enrichment (6-mer frequency, TF over GST control) | binding signal (EHF): 1.33 fold enrichment (6-mer frequency, TF over GST control) | binding signal (SPI1): 1.26 fold enrichment (6-mer frequency, TF over GST control) | binding signal (SPIB): 1.34 fold enrichment (6-mer frequency, TF over GST control) | binding signal (ELK3): 1.33 fold enrichment (6-mer frequency, TF over GST control)
